PI5P4K alpha inh – PI5P4K alpha (human) kinase inhibition | PI5P4Kalpha enzyme, ADP-Glo luminescence, 60 min; hits give low values | max response, % | hit rate 1.2% among 330,000; active = max response of -50% or lower; inconclusive = between -30% and -50%; inactive = -30% or higher; also: value at the top dose of about 77 µM
Target sequence (P48426 whole entry, looked up): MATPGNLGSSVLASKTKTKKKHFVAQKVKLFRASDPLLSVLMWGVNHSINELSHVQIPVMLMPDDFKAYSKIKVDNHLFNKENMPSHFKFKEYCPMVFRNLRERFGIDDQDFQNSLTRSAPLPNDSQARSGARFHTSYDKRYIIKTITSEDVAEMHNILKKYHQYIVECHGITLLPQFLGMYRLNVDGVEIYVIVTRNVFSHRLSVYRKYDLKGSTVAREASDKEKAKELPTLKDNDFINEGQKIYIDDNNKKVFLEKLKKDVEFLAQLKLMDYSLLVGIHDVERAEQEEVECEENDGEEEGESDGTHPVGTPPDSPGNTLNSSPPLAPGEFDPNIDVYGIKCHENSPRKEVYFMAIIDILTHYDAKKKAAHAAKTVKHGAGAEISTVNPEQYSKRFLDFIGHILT
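Quantitative HTS of the MLSMR library against PI5P4Kalpha with substrate. ATP added last at 5 microM final; room temperature, 60 minutes. Remaining ATP depleted, ADP converted and read as luminescence.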
Akt phos inh – blocks phosphorylation of Akt | Neuro2A IGF-stimulated pAkt S473 HTRF, 20 min; hits give low values | activity change, % for hits at 50 µM | hit rate 0.32% among 360,000; in the data active = activity change below about -80%; inconclusive = mostly about -51% to -80%
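Single-point screen (50 µM final compound) in Neuro2A cells stimulated 20 min with 6 nM IGF at 37 deg C. After lysis, Ser473-phosphorylated Akt read by HTRF (ex 330 nm, em 615/665 nm) as the 665/615 ratio.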
Six1-Eya2 blk – blocks human Six1 binding to Eya2. Q15475+O00167. AlphaScreen GST-Six1/His-Eya2 binding, biochemical; hits give low values. activity change, % (test concentration not listed). hit rate 0.56% among 360,000. AID 651725
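Six1/Eya2 binding was read as AlphaScreen signal after compounds were pinned into GST-Six1 plus His-tagged Eya2 (5X stock 250/500 nM) in pH 8.0 Tris/NaCl/TCEP buffer, beads added, then incubated 1 h, 37 C, dark.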
PI4K2A inh – PI4K2A (human) kinase inhibition | Q9BTU6 | purified PI4K2A, ADP-Glo luminescence, 1 h; hits give low values | activity change, negative = inhibition, % at 76.9 µM | hit rate 0.13% among 420,000 | AID 1346378; in the data active = activity change below about -50%; inconclusive = mostly about -30% to -49%;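 also: -100% = wells without enzyme as full effect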
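PI4K2A activity was measured by ADP-Glo luminescence: enzyme (4 ug/mL stock) and phosphatidylinositol (1.2 mM stock) in Tris pH 7.5/MgCl2/EGTA/Triton X-100 buffer were reacted with ATP (300 microM stock) for one hour at ambient temperature.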
CtBP-E1A blk – blocks the CtBP interaction with E1A; activity change, % (concentration not given with the values); AID 651724; AlphaScreen GST-E1A/His-CtBP binding, 1536-well; hits give low values; hit rate 0.49% among 340,000
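AlphaScreen with 125 nM GST-E1A and 125 nM His-CtBP (5X stocks) in Tris pH 8.0, 300 mM NaCl, BSA, Tween 20, TCEP. Compounds preincubated 2 h at 37 deg C, then glutathione donor/nickel acceptor beads added for 1 h at 37 deg C in dark.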
Starred values were filed as active, the others as inactive; i = inactive; ? = inconclusive; nt = no result shown. Most compounds without a hit are left out; they make up all but 1.8% or so of the library. Rule as the data show it, unless noted: active = activity change below about -65%; inconclusive = mostly about -30% to -63%; inactive = weaker than that. Unless noted, % is scaled to controls: 0 for no effect and ±100 for the full control effect.

SMILES	PI5P4K alpha inh	Akt phos inh	Six1-Eya2 blk	PI4K2A inh	CtBP-E1A blk
COc1ccc(CCNC(=O)CSc2nc3sc(C(=O)O)c(C)c3c(=O)[nH]2)cc1OC	-70.7*	i	0.2	-0.1	9.7
Cc1oc2ccc(OCc3cccc(Cl)c3)cc2c1C(=O)O	?	i	3.4	4.2	-4.8
O=[N+]([O-])c1ccc(N=Nc2ccc(O)cc2O)cc1	-17.1	i	4.0	-6.1	5.0
CCN(C#N)c1nc(NC(C)C)nc(NC(C)C)n1	nt	i	0.9	-5.1	-1.7
COc1ccc(-c2noc(CCC(=O)NCCc3ccccc3)n2)cc1	-1.9	i	7.0	-0.8	-6.2
Cc1nn(-c2cc(N3CCNCC3)ccc2[N+](=O)[O-])c(=O)c2ccccc12	-8.6	i	-2.8	32.7	-4.8
Cn1c(N)c(C(=O)COC(=O)C2CCC(C(C)(C)C)CC2)c(=O)n(C)c1=O (configuration not stated)	19.3	-107.7%*	-4.4	-4.4	4.9
CCCn1c(=O)c2ccccc2n2c(SCc3nc4ccccc4s3)nnc12	nt	i	0.6	-6.3	9.6
Clc1ccc(-c2nnc(-c3ccc(Br)cc3)c(N3CCSCC3)n2)cc1	nt	i	-2.7	6.7	-0.1
O=C1C=C(O)c2c(O)cc(O)c(O)c2C1=O	-68.2*	i	?	?	?
Cc1cccc(-n2c(SCC(=O)N3CCCC3)nc3n[nH]c(C)c3c2=N)c1	nt	-103.7%*	-16.5	-7.0	-16.1
Cc1ccc(NC(=O)CSc2nc3n[nH]c(C)c3c(=N)n2-c2cccc(C)c2)cc1	nt	nt	nt	-2.4	nt
O=C(O)c1c(-c2ccccc2)oc2ccc(O)cc12	5.1	i	-6.9	1.7	nt
CC1N=C2c3ccccc3N=C(SCc3cc(=O)n4cc(Cl)ccc4n3)N2C1=O (configuration not stated)	nt	i	-3.7	32.7	4.8
Cc1cc(C)c(NC(=O)C2CCCN2CCO)c(C)c1 (configuration not stated)	0.6	nt	-2.5	0.5	7.3
CC1CCCN(CCCNC(=O)c2ccc3c(c2)N(Cc2cccc(Cl)c2)C(=O)c2ccccc2S3=O)C1 (configuration not stated)	-10.2	i	0.3	2.9	-1.2
CCOC(=O)CC(=O)c1cc(OC)c(OC)c(OC)c1	-0.5	-106.0%*	2.1	3.7	-3.7
COC(=O)c1ccc(CCc2cc(O)c(Br)cc2O)cc1	-52.3*	i	-19.4	5.6	-3.0
COC(=O)c1cn(-c2ccccc2)nc1C(=O)OC	nt	i	3.3	2.1	7.1
COc1ccc(C2CC(=O)N3CN(Cc4ccco4)CSC3=C2C#N)cc1 (configuration not stated)	nt	i	-1.5	-6.0	-1.8
CCC(C)(C)C1CCc2c(sc(NC(=O)C3c4ccccc4Oc4ccccc43)c2C(N)=O)C1 (configuration not stated)	nt	nt	nt	-0.5	nt
COc1ccc(S(=O)(=O)N(CC(N)=O)C2CCCCC2)cc1Cl	-28.0	i	8.2	2.5	2.4
O=C(CN1C(=O)c2ccccc2C1=O)Nc1ccccc1	0.1	i	8.7	-1.5	nt
C#CCOCCOCCOCCNc1nc(N2CCN(C(=O)Cn3cc(CCCN=C(N)N)nn3)CC2)nc(N2CCN(C(=O)[C@H](CCCCN)n3cc(CC(C)O)nn3)CC2)n1 (some centres not stated)	1.5	i	-0.6	-8.9	4.8
Cc1[nH]nc2c1C(=O)CC(C)(C)C2	4.3	-110.2%*	10.5	1.6	-0.5
SMILES	PI5P4K alpha inh	Akt phos inh	Six1-Eya2 blk	PI4K2A inh	CtBP-E1A blk
N#Cc1ccsc1NC(=O)COC(=O)C1=NNC(=O)CC1	-82.3*	i	-24.7	?	-23.9
CC1=NN(c2cccc([N+](=O)[O-])c2)C(=O)C1	12.6	i	27.1	-50.4*	0.0
O=C(Cc1csc(N2CCOCC2)n1)N/N=C/c1ccc(O)c(O)c1O	-60.5*	i	-73.4*	-9.3	?
CSc1ccc(/C=N/NC(=O)CNc2cccc3ccccc23)cc1	0.9	i	-1.4	-1.6	-0.5
COc1ccc(C(O)c2nc(-c3cccc(C(C)C)c3)cs2)cc1 (configuration not stated)	18.0	i	2.1	0.3	8.8
CC(=NNC(=S)N1CCCCCC1)c1cccc2cccnc12	-0.5	i	?	1.2	-89.7*
CCN(CC)c1ccc(C(NC(=O)C(C)C)c2ccc3cccnc3c2O)cc1 (configuration not stated)	0.1	i	-71.9*	2.7	?
Cc1c(C(C)(C)C)c(C=S)n2ccccc12	-12.4	i	-9.6	-1.8	5.7
O=C(Nc1nc2ccccc2[nH]1)C1CC(=O)N(c2ccc3c(c2)OCCO3)C1 (configuration not stated)	?	-111.8%*	-10.0	-11.3	-0.6
CCOc1ccccc1N1CC(C(=O)Nc2ccc(C(=O)O)cc2)CC1=O (configuration not stated)	-1.9	-112.2%*	7.1	-6.8	2.0
COc1cc(CNc2ccc(O)cc2)cc(Br)c1OCc1ccccc1F	0.8	i	19.5	-51.3*	-16.3
CNC(=O)C1CC(=O)N(c2ccc(OCC(=O)Nc3ccccc3)cc2)C1 (configuration not stated)	-65.8*	i	-19.7	-24.8	-11.5
c1ccc(-c2ccncc2)nc1	-0.4	i	0.4	2.5	6.7
Cc1cccc(C(=O)N=c2c(C#N)cc3c(=O)n4cccc(C)c4nc3n2Cc2ccco2)c1	-92.9*	i	?	?	0.0
Cc1cccc(NC(=O)C2CCCN(C(=O)Nc3ccccc3)C2)c1C (configuration not stated)	9.6	-110.2%*	-2.7	1.8	0.5
O=C(O[C@@H]1OC2COC(=O)c3cc(O)c(O)c(O)c3-c3c(cc(O)c(O)c3O)C(=O)O[C@@H]([C@H]1O)[C@@H]2O)c1cc(O)c(O)c(O)c1	-101.5*	i	?	?	-14.7
Cc1cccc(NC(=O)c2ccc3snnc3c2)c1	nt	nt	nt	-1.7	nt
Cc1cc(C)c2c(=O)[nH]c(SCC(=O)NCCc3ccccc3)nc2n1	nt	i	4.8	0.2	5.7
CCOC(=O)c1ccc(NC(=O)CSc2nc3sc(C(=O)O)c(C)c3c(=O)[nH]2)cc1	-80.7*	i	3.4	1.5	10.9
O=C1c2cc(Br)ccc2N(Cc2ccc(Br)cc2)S(=O)(=O)C1c1cc(Cl)c(Cl)cc1[N+](=O)[O-] (configuration not stated)	-60.7*	i	-14.2	-4.4	-13.9
O=C(N/N=C/c1ccc(N2CCOCC2)cc1)c1ccc(NS(=O)(=O)c2cccs2)cc1	8.8	i	1.6	-3.1	-4.2
Fc1cccc(Cn2cc(C(=S)N3CCOCC3)c3ccccc32)c1	0.2	i	-20.0	-1.3	-21.4
CN1CCN(C(c2cccnc2)c2ccc3cccnc3c2O)CC1 (configuration not stated)	-13.9	i	-90.1*	-5.5	-81.1*
